# Assay results from the supplement of paper PMC9337992.
# ± gives the standard deviation of the averaged measurements.
# How the values were obtained:
# Assay in all cases: cell proliferation (confluence) relative to DMSO control; higher = less growth inhibition
# Conditions in all cases: 5 uM; 6 d
# BT549 = system: BT549
# Outline: (§1)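 Confluence of triple-negative breast cancer cell lines was measured by phase-contrast imaging on an IncuCyte ZOOM and normalised to DMSO-only wells. Cells went into 384-well plates at 500 per well and, after adhering, were exposed to epigenetic chemical probes in DMSO at a final 5 μM for 6 d. A ×10 objective was used, and images were analysed with Incucyte 2016 software.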
# CAL120 = system: CAL120
# Outline: as §1
# HCC1143 = system: HCC1143
# Outline: as §1
# HCC1395 = system: HCC1395
# Outline: as §1
# HCC153 = system: HCC153
# Outline: as §1
# HCC1806 = system: HCC1806
# Outline: as §1
# HCC38 = system: HCC38
# Outline: as §1
# HCC70 = system: HCC70
# Outline: as §1
# Hs578-T = system: Hs578-T
# Outline: as §1
# MB157 = system: MB157
# Outline: as §1
# SUM149-PT = system: SUM149-PT
# Outline: as §1
# SUM159-PT = system: SUM159-PT
# Outline: as §1
SMILES,cell proliferation (BT549),cell proliferation (CAL120),cell proliferation (HCC1143),cell proliferation (HCC1395),cell proliferation (HCC153),cell proliferation (HCC1806),cell proliferation (HCC38),cell proliferation (HCC70),cell proliferation (Hs578-T),cell proliferation (MB157),cell proliferation (SUM149-PT),cell proliferation (SUM159-PT)
Cc1nnc2c3ccccc3c(N[C@@H](C)[C@H](c3ccccc3)N(C)C)nn12 [L-moses],98.1 ± 1.5%,99.22 ± 0.67%,97.14 ± 0.68%,99.898 ± 0.059%,60.8 ± 6%,81.2 ± 6.2%,99.61 ± 0.29%,96.2 ± 2.5%,87 ± 19%,98.5 ± 1.9%,75.8 ± 11%,99.952 ± 0.041%
COc1cc(-c2cn(C)c(=O)c3cnccc23)c(OC)cc1CN(C)C,99.729 ± 0.064%,96.7 ± 2%,96.9 ± 3.3%,99.978 ± 0.01%,55.9 ± 8.2%,65.4 ± 6%,99.64 ± 0.17%,96.2 ± 2.6%,98.52 ± 0.23%,88.3 ± 10%,74.4 ± 19%,99.991 ± 0.0063%
CCCc1cc(C)[nH]c(=O)c1CNC(=O)c1cc(-c2ccnc(N3CCN(C)CC3)c2)cc2c1cnn2C(C)C,99.876 ± 0.081%,94.6 ± 4%,99.63 ± 0.27%,99.992 ± 0.007%,88.3 ± 2.3%,99.64 ± 0.32%,99.73 ± 0.33%,97.6 ± 2.6%,97.34 ± 0.48%,95.1 ± 5.6%,61.1 ± 10%,99.976 ± 0.033%
COc1cc2c(cc1OCCCN1CCCC1)N=C(N)C21CCC1,99.32 ± 0.28%,83.1 ± 6.3%,95.6 ± 3.2%,99.981 ± 0.027%,80.7 ± 2.8%,99.41 ± 0.36%,98.89 ± 0.42%,96.5 ± 3.6%,92.3 ± 4.1%,72.5 ± 12%,78.6 ± 16%,99.951 ± 0.031%
CCCOc1ccn2c(C(C)=O)cc(-c3ccccc3S(C)(=O)=O)c2c1,99.1 ± 0.35%,99.03 ± 0.55%,98.2 ± 1%,99.968 ± 0.022%,53 ± 5.5%,81.9 ± 6.8%,99.1 ± 0.59%,92.2 ± 7.6%,97.6 ± 0.9%,76.8 ± 20%,88.7 ± 8.8%,99.983 ± 0.013%
COc1ccccc1C(=O)Nc1cc2c(cc1N1CCCC1)n(C)c(=O)n2C,97.6 ± 1.7%,99.2 ± 0.47%,98.3 ± 1.9%,99.979 ± 0.014%,62.3 ± 11%,77.1 ± 7.8%,99.66 ± 0.35%,96.7 ± 3.5%,98.42 ± 0.77%,89.6 ± 12%,63 ± 8.4%,99.986 ± 0.0076%
COc1c(C)cc(NC(=O)c2nn(Cc3ccc(F)cc3)c3c2CN(C(=O)c2ccc[nH]2)C[C@]3(C)C(N)=O)cc1C,95.2 ± 2.6%,98.5 ± 1.5%,97.72 ± 0.68%,99.916 ± 0.05%,56.1 ± 5.2%,76.3 ± 3.2%,99.26 ± 0.96%,99.43 ± 0.33%,98.56 ± 0.55%,93.7 ± 9.7%,75.6 ± 20%,99.971 ± 0.051%
CCCc1cc(C)[nH]c(=O)c1CNC(=O)c1cc(-c2ccc(N3CCN(C(C)C)CC3)nc2)cc2c1cnn2C(C)C,21 ± 7.7%,85.5 ± 11%,98.86 ± 0.59%,99.88 ± 0.14%,91.8 ± 4.8%,92.4 ± 6.9%,99.93 ± 0.072%,80 ± 8.9%,97 ± 2%,46.2 ± 22%,11.5 ± 5.8%,99.997 ± 0.002%
CC(C)Oc1ccc(-c2c[nH]cc2CN(C)CCO)cc1,97.58 ± 0.92%,97.5 ± 1.6%,96.98 ± 0.82%,99.978 ± 0.011%,61.5 ± 8.3%,81.7 ± 3.2%,99.55 ± 0.37%,97.3 ± 1.8%,97.16 ± 0.64%,94.2 ± 3.9%,74 ± 11%,99.986 ± 0.014%
O=C(/C=C/N1C[C@H]2C[C@@H]1CN2c1ccccn1)c1ccccc1O,99.79 ± 0.1%,93.4 ± 2.2%,99.25 ± 0.15%,99.895 ± 0.019%,87.8 ± 2.8%,99.849 ± 0.052%,99.917 ± 0.014%,99.13 ± 0.33%,98.15 ± 0.9%,98.9 ± 1%,29.1 ± 5.7%,99.994 ± 0.0044%
CCC(=O)N1CCOc2c(cc(-c3ccc(OC)c(OC)c3)cc2OC[C@H]2CCCN(C)C2)C1,98 ± 1.1%,98.2 ± 1.5%,99.31 ± 0.35%,99.981 ± 0.0043%,65.2 ± 5.7%,79 ± 6.8%,99.89 ± 0.02%,92.5 ± 7.2%,97.28 ± 0.62%,94.2 ± 4.5%,29.9 ± 7.1%,99.985 ± 0.014%
CCN(C(=O)CO)[C@H]1CN(/C(=N\C#N)Nc2cccc(OC(F)F)c2)N=C1c1ccc(Cl)c(Cl)c1,99.63 ± 0.31%,90.8 ± 2.4%,99.11 ± 0.44%,99.957 ± 0.033%,82.4 ± 4.8%,99.79 ± 0.11%,99.79 ± 0.12%,90.8 ± 8.2%,98.67 ± 0.29%,78.6 ± 8.9%,75.9 ± 10%,99.999 ± 0.002%
O=C(c1ccc(C(=O)N2CCC(N3CCCC3)CC2)c(Nc2ccccc2)c1)N1CCC(N2CCCC2)CC1,99.63 ± 0.2%,95.4 ± 2.1%,99.64 ± 0.16%,99.874 ± 0.068%,89.5 ± 3.3%,99.832 ± 0.085%,99.81 ± 0.17%,99.24 ± 0.6%,98.8 ± 0.39%,99.13 ± 0.32%,89.4 ± 9.2%,99.998 ± 0.0015%
COc1cc(C#N)ccc1S(=O)(=O)Nc1ccc2c(c1)cc(C)c(=O)n2C,98 ± 1.4%,98.97 ± 0.3%,97 ± 1.3%,99.962 ± 0.051%,54.9 ± 7.1%,76.1 ± 12%,98.81 ± 0.89%,95.8 ± 5%,97.33 ± 0.58%,92.5 ± 6.8%,59.5 ± 7.1%,99.963 ± 0.039%
COc1ccc(CCc2nc3cc(-c4c(C)noc4C)ccc3n2C[C@H](C)N2CCOCC2)cc1Cl,98.71 ± 0.76%,99.636 ± 0.017%,98.527 ± 0.086%,99.941 ± 0.031%,48.7 ± 1.4%,82.67 ± 0.12%,99.927 ± 0.017%,99.75 ± 0.26%,96.9 ± 1%,90.6 ± 2.1%,34.4 ± 3.4%,99.994 ± 0.0041%
CC(C)N(CCCNC(=O)Nc1ccc(C(C)(C)C)cc1)C[C@H]1O[C@@H](n2cc(Br)c3c(N)ncnc32)[C@H](O)[C@@H]1O,99.955 ± 0.014%,98.5 ± 1.1%,99.74 ± 0.16%,99.977 ± 0.024%,85.8 ± 4.9%,99.862 ± 0.055%,99.891 ± 0.042%,93.6 ± 4.6%,96.1 ± 1.3%,89.1 ± 3.2%,76 ± 6.9%,99.997 ± 0.0024%
